Columns and labels:
Assay in all cases: log2 ratio of Biotin-Ahx-Ub-VS probe labelling (fragment/DMSO); higher = less target engagement (more negative = stronger competition), active = hit call of the paper (q ≤ 0.05, log2 ratio ≤ -1)
Details in all cases: compound concentration: 200 uM; treatment time: 3 h
USP34 = USP34 (UniProt Q70CQ2)
In short: (§1)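 HEK293T lysate (495 µg per sample, in Tris/CHAPS/IGEPAL buffer with protease inhibitors) was treated in triplicate with fragment at 200 µM or with DMSO for 3 h. It was then treated with Biotin-Ahx-Ub-VS (0.5 µM final) for 1 h. Labelled DUBs were NeutrAvidin-enriched, digested with LysC and trypsin, and run by diaPASEF LC-MS/MS. Spectronaut label-free quantities were global-median-normalised. Values are average log2 ratios fragment/DMSO by unpaired t-test, using proteins with ≥2 unique peptides.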

USP36 = biological target: T1, USP36 (UniProt Q9P275)
T1 sequence (whole entry): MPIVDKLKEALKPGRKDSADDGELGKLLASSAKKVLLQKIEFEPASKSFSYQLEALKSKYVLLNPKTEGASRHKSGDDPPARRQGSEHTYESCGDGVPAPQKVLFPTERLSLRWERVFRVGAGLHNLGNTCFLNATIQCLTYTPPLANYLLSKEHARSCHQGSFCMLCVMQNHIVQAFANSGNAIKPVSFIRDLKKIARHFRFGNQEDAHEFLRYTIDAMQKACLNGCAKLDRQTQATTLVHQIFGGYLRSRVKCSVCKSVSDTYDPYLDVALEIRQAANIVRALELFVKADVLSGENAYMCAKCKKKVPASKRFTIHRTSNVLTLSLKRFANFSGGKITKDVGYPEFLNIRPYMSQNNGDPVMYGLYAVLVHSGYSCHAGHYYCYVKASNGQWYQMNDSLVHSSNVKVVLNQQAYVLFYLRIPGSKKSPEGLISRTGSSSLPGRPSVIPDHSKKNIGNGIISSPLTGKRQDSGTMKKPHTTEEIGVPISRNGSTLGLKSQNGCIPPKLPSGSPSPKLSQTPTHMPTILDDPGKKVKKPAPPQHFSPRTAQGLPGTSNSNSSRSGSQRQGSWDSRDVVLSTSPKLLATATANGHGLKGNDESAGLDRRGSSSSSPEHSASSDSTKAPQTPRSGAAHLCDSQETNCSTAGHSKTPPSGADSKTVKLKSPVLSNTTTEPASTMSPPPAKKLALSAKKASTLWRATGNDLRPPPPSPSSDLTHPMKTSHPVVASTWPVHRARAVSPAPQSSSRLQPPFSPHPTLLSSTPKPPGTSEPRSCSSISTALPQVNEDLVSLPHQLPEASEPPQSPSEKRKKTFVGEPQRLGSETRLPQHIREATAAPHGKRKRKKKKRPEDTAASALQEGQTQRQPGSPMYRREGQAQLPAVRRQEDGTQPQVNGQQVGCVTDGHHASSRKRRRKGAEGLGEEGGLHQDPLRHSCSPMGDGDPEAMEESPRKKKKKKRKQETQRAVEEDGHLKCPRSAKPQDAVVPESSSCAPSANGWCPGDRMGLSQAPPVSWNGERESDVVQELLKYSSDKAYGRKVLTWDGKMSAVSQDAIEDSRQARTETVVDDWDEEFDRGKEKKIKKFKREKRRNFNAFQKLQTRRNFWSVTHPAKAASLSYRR
In short: as §1

USP38 = biological target: T2, USP38 (UniProt Q8NB14)
T2 sequence (whole entry): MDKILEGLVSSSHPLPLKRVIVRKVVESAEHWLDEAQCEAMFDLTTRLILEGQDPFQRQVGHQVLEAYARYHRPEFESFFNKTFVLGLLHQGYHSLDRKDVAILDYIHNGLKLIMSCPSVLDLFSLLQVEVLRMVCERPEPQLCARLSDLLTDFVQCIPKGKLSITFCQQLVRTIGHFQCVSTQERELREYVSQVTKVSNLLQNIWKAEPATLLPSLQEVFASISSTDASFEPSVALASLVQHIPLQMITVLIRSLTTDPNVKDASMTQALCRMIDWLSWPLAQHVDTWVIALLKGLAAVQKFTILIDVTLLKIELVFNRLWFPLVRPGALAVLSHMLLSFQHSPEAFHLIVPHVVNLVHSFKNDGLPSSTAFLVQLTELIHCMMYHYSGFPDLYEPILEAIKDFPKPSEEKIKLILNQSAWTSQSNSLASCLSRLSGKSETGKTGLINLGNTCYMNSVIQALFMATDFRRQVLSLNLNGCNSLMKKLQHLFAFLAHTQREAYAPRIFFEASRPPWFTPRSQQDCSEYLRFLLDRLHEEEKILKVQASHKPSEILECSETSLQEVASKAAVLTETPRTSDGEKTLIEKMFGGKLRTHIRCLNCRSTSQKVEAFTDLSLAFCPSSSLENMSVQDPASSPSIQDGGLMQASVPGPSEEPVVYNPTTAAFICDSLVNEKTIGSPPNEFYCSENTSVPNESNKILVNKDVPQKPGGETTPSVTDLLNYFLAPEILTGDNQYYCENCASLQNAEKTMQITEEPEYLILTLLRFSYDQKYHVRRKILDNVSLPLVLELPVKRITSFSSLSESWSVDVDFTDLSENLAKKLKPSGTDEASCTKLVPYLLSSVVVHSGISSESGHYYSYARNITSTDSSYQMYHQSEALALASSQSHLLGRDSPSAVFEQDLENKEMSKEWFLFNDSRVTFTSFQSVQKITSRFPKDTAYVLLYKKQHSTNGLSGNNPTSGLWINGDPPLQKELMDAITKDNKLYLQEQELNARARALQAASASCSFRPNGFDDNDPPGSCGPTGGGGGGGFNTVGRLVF
In short: as §1

USP39 = biological target: T3, USP39 (UniProt Q53GS9)
T3 sequence (whole entry): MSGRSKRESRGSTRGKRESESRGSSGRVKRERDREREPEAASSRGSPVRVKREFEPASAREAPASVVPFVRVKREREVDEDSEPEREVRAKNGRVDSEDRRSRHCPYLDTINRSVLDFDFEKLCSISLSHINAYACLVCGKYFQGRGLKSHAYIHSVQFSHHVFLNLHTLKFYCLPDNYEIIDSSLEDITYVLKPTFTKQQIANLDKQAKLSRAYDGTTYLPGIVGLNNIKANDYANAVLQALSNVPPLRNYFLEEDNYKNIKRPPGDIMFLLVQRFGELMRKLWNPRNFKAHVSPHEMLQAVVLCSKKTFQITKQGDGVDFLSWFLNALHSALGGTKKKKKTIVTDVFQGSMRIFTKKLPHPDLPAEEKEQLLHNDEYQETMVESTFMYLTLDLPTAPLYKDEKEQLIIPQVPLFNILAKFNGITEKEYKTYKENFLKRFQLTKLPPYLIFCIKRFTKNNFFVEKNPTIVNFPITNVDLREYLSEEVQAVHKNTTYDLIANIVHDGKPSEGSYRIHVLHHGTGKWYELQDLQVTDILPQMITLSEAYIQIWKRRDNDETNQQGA
In short: as §1

USP4 = biological target: T4, USP4 (UniProt Q13107)
T4 sequence (whole entry): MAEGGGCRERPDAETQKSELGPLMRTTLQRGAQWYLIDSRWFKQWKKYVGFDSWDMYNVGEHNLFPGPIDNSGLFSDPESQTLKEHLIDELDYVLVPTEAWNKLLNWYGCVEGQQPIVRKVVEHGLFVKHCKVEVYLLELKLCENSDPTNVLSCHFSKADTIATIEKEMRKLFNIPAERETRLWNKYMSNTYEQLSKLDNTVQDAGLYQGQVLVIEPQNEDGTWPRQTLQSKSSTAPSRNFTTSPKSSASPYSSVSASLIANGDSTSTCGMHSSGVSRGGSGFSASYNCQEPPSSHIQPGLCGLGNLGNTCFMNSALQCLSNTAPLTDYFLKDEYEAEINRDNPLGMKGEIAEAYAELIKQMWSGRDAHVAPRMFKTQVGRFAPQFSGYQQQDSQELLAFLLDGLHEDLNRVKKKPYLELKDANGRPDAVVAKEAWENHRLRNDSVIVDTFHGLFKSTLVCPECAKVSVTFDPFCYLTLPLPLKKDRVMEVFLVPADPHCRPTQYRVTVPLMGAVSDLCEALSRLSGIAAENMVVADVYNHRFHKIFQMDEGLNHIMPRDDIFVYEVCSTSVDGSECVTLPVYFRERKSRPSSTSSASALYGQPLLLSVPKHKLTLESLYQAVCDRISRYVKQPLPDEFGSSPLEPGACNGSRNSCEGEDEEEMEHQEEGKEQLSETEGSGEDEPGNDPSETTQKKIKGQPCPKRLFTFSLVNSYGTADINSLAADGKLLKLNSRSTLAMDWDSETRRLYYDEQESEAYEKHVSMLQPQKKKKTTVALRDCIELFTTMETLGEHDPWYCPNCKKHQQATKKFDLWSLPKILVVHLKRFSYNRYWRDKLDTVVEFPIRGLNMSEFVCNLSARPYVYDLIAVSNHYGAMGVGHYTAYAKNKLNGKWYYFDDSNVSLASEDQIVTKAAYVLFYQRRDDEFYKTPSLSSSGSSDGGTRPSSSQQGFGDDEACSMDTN
In short: as §1

Measured: log2 ratio of Biotin-Ahx-Ub-VS probe labelling

Chain of USP34 (Q70CQ2 whole entry, the tested form may be a part): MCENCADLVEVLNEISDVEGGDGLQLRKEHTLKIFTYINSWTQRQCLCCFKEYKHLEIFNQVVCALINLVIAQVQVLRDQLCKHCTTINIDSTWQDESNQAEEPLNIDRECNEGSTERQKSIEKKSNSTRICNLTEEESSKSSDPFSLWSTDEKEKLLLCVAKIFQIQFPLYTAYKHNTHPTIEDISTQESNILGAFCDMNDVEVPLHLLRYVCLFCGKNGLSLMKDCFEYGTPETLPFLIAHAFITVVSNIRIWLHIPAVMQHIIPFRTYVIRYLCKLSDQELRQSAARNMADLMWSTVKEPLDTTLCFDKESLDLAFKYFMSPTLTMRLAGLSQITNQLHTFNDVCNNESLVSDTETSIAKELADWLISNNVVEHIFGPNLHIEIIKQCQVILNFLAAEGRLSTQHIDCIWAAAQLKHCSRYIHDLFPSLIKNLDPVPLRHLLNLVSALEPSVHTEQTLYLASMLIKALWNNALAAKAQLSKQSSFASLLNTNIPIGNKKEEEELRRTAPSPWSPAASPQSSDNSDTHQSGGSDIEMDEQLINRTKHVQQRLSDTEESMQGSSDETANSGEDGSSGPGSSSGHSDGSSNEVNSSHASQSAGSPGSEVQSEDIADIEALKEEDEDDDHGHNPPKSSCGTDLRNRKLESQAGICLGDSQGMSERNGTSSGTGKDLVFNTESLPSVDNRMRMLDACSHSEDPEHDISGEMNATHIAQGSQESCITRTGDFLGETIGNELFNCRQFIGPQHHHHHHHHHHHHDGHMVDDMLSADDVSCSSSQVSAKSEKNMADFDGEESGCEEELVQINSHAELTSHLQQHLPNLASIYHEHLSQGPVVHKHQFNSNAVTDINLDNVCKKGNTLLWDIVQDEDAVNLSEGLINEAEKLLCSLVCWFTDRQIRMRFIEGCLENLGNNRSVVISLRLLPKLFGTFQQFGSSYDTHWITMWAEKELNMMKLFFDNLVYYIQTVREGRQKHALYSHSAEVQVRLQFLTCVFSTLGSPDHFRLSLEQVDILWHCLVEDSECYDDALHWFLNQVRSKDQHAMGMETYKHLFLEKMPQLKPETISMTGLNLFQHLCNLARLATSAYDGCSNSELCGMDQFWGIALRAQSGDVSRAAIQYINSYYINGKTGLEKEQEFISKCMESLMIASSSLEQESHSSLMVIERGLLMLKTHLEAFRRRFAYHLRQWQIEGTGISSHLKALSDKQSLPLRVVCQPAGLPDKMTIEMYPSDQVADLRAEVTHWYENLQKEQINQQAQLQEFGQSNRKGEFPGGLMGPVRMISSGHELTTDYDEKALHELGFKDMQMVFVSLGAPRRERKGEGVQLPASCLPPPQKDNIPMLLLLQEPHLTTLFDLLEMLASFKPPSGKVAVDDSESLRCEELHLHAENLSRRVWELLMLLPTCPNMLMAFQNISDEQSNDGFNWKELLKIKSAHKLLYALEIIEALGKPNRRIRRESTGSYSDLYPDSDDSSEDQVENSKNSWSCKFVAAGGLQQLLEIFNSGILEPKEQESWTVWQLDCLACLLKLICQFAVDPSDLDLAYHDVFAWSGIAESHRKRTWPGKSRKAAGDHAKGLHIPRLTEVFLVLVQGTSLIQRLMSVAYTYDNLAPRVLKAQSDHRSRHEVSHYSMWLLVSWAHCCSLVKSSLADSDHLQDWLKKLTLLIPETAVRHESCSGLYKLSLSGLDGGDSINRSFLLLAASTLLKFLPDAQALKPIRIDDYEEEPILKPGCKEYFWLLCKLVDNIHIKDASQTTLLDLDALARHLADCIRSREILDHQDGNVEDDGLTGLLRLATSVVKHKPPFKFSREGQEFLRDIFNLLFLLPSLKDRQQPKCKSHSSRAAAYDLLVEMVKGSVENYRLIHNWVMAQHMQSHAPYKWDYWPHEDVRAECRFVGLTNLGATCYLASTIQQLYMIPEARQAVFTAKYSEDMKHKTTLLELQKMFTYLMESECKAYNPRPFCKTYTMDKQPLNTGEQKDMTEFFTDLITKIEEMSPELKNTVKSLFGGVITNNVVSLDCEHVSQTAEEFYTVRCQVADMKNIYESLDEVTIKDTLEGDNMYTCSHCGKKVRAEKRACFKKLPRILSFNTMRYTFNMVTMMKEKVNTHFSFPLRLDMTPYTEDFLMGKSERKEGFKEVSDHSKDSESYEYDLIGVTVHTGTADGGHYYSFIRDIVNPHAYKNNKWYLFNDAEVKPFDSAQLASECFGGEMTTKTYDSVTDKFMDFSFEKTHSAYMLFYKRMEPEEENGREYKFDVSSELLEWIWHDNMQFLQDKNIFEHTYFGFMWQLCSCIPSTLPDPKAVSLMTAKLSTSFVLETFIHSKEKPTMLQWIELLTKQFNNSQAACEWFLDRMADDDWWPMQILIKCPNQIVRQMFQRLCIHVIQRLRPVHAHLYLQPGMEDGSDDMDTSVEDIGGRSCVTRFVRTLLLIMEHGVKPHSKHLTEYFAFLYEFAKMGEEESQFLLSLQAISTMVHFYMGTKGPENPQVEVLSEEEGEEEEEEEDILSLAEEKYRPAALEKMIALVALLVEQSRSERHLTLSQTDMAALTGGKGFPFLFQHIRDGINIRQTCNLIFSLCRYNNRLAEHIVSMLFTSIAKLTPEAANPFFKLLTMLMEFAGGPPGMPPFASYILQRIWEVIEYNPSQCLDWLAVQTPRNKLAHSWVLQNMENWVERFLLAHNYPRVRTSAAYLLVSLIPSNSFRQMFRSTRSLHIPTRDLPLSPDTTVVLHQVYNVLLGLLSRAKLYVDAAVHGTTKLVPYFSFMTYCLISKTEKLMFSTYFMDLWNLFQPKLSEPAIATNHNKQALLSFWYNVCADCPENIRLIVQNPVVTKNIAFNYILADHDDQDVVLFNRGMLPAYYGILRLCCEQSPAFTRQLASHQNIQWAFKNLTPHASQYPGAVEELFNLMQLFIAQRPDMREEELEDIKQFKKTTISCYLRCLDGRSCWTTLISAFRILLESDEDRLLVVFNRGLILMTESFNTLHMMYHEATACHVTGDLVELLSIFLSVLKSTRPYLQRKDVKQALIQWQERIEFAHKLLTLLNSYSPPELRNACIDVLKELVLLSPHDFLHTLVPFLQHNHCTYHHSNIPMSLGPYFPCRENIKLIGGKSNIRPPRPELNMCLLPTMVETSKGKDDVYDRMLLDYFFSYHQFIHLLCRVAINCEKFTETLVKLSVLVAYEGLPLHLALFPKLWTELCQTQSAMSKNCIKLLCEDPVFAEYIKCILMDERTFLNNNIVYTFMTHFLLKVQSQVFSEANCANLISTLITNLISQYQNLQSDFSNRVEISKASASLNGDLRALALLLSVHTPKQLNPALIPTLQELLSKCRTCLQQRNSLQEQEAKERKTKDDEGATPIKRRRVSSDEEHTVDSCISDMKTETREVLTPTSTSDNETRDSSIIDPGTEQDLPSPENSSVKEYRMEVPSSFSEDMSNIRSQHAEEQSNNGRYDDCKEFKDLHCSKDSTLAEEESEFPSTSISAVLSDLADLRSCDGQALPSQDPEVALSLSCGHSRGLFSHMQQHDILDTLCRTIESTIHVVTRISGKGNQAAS

Cc1nc(-c2cccc(NC(=O)CCl)c2)cs1
inactive: USP34 -0.392 | USP36 0.0209 | USP38 -0.179 | USP39 0.188 | USP4 -0.239
